The panel holds about 83,000 compounds, 20% with a hit somewhere; the sample as a whole holds those more often.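 How to read the values: 0–100, growth inhibition (40 = 60% inhibited); 0, no net growth; -100 to 0, cell death (-40 = 40% of starting cells died; -100 = all dead).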 Values without a mark were called inactive. The source made the active and inactive calls. The calls were made as follows: active = growth percent below 10; inactive = the rest.

This test has as its system HCT-116 colon. In words: NCI-60 one-dose screen, 48 h (100 = growth as untreated, 0 = no growth, -100 = all killed). The note with it: 10 µM unless noted.
Regarding `ClC(Cl)c1nc(-c2cccs2)n2nc(-c3ccccc3)cc2n1`, the growth was -23.7% (active).
For the compound `O=C(COc1ccc(C2SCC(=O)N2c2ccccc2)cc1)c1ccccc1` (stereo unspecified), the growth was 94.8%.
Next, `c1ccc(-c2n(Cc3ccc4ccccc4c3)c3c4ccccc4c4ccccc4c3[n+]2Cc2ccc3ccccc3c2)cc1`: -61.6% (active); `O=C1[C@@H]2Cc3c([nH]c4ccccc34)[C@H](c3c(Cl)cccc3Cl)N2C(=O)CN1C1CCN(Cc2c(F)cccc2F)CC1`: 15.7%.
Turning to `NCCN1CCN(c2nc(-c3ccccc3)nc3nc(-c4ccccc4)oc23)CC1`, the growth was -82.2% (active).
For `C/C(=C(/C)C1CC1CCN(C(=O)c1ccccn1)S(=O)(=O)c1ccc(C)cc1)C1CCCCC1` (stereo unspecified), the growth is 90.1%.
`Cc1nn(-c2ccccc2)cc1/C=N/Nc1nc(Nc2ccccc2)nc(Nc2ccc(S(N)(=O)=O)cc2)n1`: the growth was -40.9% (active).
Take `Brc1cccc(/C=N/Nc2nc(N/N=C/c3cccc(Br)c3)nc(N3CCOCC3)n2)c1`: the growth was 21.2%.
Take `COc1cc(/C=C2\SC(=O)NC2=O)ccc1OCC(=O)Nc1ccc(C(=O)/C=C/c2cc3ccccc3nc2Cl)cc1`: the growth was -62% (active).
Turning to `O=c1oc2ccc(-c3ccc(F)cc3F)cc2c(=O)n1-c1ccc(F)c(F)c1`, the growth was 6.87% (active).
Consider `CC[C@@](C)(NC(=O)C(C)(C)NC(=O)[C@@H](NC(=O)[C@@H]1CCCN1C(=O)C(C)(C)NC(=O)[C@H](CC(C)C)NC(=O)CNC(=O)C(C)(C)NC(=O)[C@@H](NC(=O)C(C)(C)NC(=O)[C@H](CCC(N)=O)NC(=O)[C@H](C)NC(=O)C(C)(C)NC(=O)[C@H](C)NC(=O)C(C)(C)NC(=O)[C@@H]1CCCN1C(=O)C(C)(C)NC(C)=O)C(C)C)C(C)C)C(=O)N[C@@H](CCC(N)=O)C(=O)N[C@@H](CCC(N)=O)C(=O)N[C@H](CO)Cc1ccccc1`, for which the growth was 27.8% [4.25 µM].
For the compound `O=C(/C=C/c1cn(-c2ccccc2)nc1-c1ccc(Cl)cc1)c1cc2ccccc2oc1=O`, the growth was 25.4%.
Next, `CCN1C(=O)N(CC)C2SC(N/N=C/c3ccc(OC)cc3)=NC21` (stereo unspecified): 6.83% (active); `O=C(O)c1ccc(-n2cc(CNc3ccc(F)cc3)c(-c3ccc(C(F)(F)F)cc3)n2)cc1`: 83.3%.
`COc1cc(/C=C/C(=O)c2ccc(NC(=O)COc3cccc4cccnc34)cc2)cc(OC)c1OC`: the growth was 23.9%.
For `COc1cc(CNC(=O)Cc2ccccc2[N+](=O)[O-])ccc1OCC(=O)NO`, the growth was 107%.
For `Oc1ccc(CSc2nnc(-c3cnccn3)o2)c2cccnc12`, the growth was 14.5%.
Next, `O=C(NCCCNc1cc(-c2cn(-c3ccccc3)nc2-c2cccc(O)c2)ccn1)Nc1ccc(F)cc1`: 10.4%; `COc1ccc(-c2nn(-c3ccccc3)cc2/C=C/C(=O)c2ccc(NC(=O)CCCCCCC(=O)NO)cc2)cc1`: 95.5%.
As for `O=C1[C@H]2Cc3c([nH]c4ccccc34)[C@@H](c3c(Cl)cccc3Cl)N2C(=O)CN1C1CCN(Cc2ccccc2)CC1`, the growth was -1.46% (active).
Turning to `COc1cccc(/C=C/C(=O)c2ccc(NC(=O)COc3cccc4cccnc34)cc2)c1`, the growth was 3.49% (active).
On to `CCCC(=O)NC(c1cccnc1)c1cc(Cl)c2cccnc2c1O` (stereo unspecified), for which the growth is 29.1%.
Consider `C/C(=N/Nc1nc(N/N=C(/C)c2ccc([N+](=O)[O-])cc2)nc(N2CCOCC2)n1)c1ccc([N+](=O)[O-])cc1`, for which the growth was 70.6%.
As for `Oc1ccc(CSc2nnc(-c3cnccn3)n2-c2ccccc2)c2cccnc12`, the growth was 19.3%.
On to `CCOC(=O)C1=C(C)Nc2nc3ccccc3n2C1c1ccccc1` (stereo unspecified), for which the growth was 69.1%.
Next, `Oc1ccc(CSc2nnc(-c3ccc(Br)cc3)o2)c2cccnc12`: 23%.
Consider `CNC(=O)c1cc(N2CCc3cc(NC(=O)Nc4ccc(Cl)c(Cl)c4)ccc32)ccn1`, for which the growth was 92.7%.
Next, `COc1cc2cc(Oc3ccc(NC(=O)Nc4cc(C(F)(F)F)cc(C(F)(F)F)c4)cc3)c(C)nc2cc1OCCN(C)C`: 110%; `Cc1cc(O)c(=O)cc2c1C[C@H]1CC(C)(C)/C=C/C[C@]3(C)Oc4cc(=O)c(O)cc(C)c4C[C@H]3C[C@H](O)[C@@]1(C)O2`: 11.3%.
Next, `COc1ccc(-c2nnc(SCc3ccc(O)c4ncccc34)n2-c2ccccc2)cc1`: 7.39% (active).
As to `O=C(CCCCCCN1CC(=O)N2[C@@H](c3ccc(Cl)c(F)c3)c3[nH]c4ccccc4c3C[C@H]2C1=O)NO`, the growth is 55.5%.

Values taken from PubChem BioAssay (NCI).
